Experimental data taken from PubChem BioAssay AID1159580 (chemical genetic matrix, 2015).
The whole screen tested about 5,500 compounds, of which about 2,000 (36%) were called active. Not shown: some 18% with an inconclusive outcome. Cut-off read from the data, not from the text of the source: active = normalized growth mostly below about 0.91 (no sharp cut-off); inconclusive = no clear call, values can overlap the other calls; inactive = mostly above about 0.92. Some of the results follow.

Assay: chemical genetic growth profiling, strain panel (AID 1159580);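 note: tested at 20 µM; growth read once vehicle control cultures reached saturation at 30 °C; 1 = growth at the plate median or of vehicle wells; lower values mean less growth of the strain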
Conditions: growth OD

Measured: normalized growth

S=c1[nH]c2ccccc2[nH]1
inactive: S. cerevisiae deletion strains, locus YAL013W, strain DEP1, stronger effect = lower value 0.988 | S. cerevisiae deletion strains, locus YBR229C, strain ROT2, stronger effect = lower value 1.01 | S. cerevisiae deletion strains, locus YDL101C, strain DUN1, stronger effect = lower value 1.02 | S. cerevisiae deletion strains, locus YDR150W, strain NUM1, stronger effect = lower value 0.993 | S. cerevisiae deletion strains, locus YEL061C, strain CIN8, stronger effect = lower value 0.982 | S. cerevisiae deletion strains, locus YGR078C, strain PAC10, stronger effect = lower value 1.02 | S. cerevisiae deletion strains, locus YHR030C, strain SLT2, stronger effect = lower value 1 | S. cerevisiae deletion strains, locus YHR087W, strain rtc3, stronger effect = lower value 1.01 | S. cerevisiae deletion strains, locus YJR043C, strain POL32, stronger effect = lower value 0.988 | S. cerevisiae deletion strains, locus YJR075W, strain HOC1, stronger effect = lower value 1.01 | S. cerevisiae deletion strains, locus YLR039C, strain RIC1, stronger effect = lower value 0.99 | S. cerevisiae deletion strains, locus YLR058C, strain SHM2 (second series), stronger effect = lower value 0.991 | S. cerevisiae deletion strains, locus YLR085C, strain ARP6, stronger effect = lower value 0.976 | S. cerevisiae deletion strains, locus YLR262C, strain YPT6, stronger effect = lower value 0.986 | S. cerevisiae deletion strains, locus YML094W, strain GIM5, stronger effect = lower value 1.06 | S. cerevisiae deletion strains, locus YMR219W, strain ESC1, stronger effect = lower value 0.999 | S. cerevisiae deletion strains, locus YMR263W, strain SAP30, stronger effect = lower value 0.984 | S. cerevisiae deletion strains, locus YMR307W, strain GAS1, stronger effect = lower value 0.87 | S. cerevisiae deletion strains, locus YNL128W, strain TEP1, stronger effect = lower value 1.02 | S. cerevisiae deletion strains, locus YNL153C, strain GIM3, stronger effect = lower value 1.01 | S. cerevisiae deletion strains, locus YNL298W, strain CLA4 (second series), stronger effect = lower value 0.997 | S. cerevisiae deletion strains, locus YNL322C, strain KRE1, stronger effect = lower value 1 | S. cerevisiae deletion strains, locus YNR030W, strain Alg12, stronger effect = lower value 1.01 | S. cerevisiae deletion strains, locus YPL055C, strain LGE1, stronger effect = lower value 0.961 | S. cerevisiae deletion strains, locus YPL241C, strain CIN2, stronger effect = lower value 1.03 | S. cerevisiae deletion strains, locus YPR135W, strain CTF4, stronger effect = lower value 1.01 | S. cerevisiae strains, strain wild type, stronger effect = lower value 0.995
